PubChem BioAssay (NCATS)
Inconclusive results are not listed. Where a call stands in place of a potency, no number is given. The source made the active and inactive calls. The call rests on the fitted dose curve; in most records, active means well fitted inhibition curve with a large enough effect; inconclusive means small, poorly fitted or top-dose-only effect; inactive means flat fitted curve, though single readings scatter.

Key:
Assay in all cases: qHTS profiling for inhibitors of Plasmodium falciparum proliferation (AID 504749); further: nearly all actives have a fitted effect of over 60% in size
Settings in all cases: P. falciparum in erythrocytes, SYBR Green DNA, 72 h; series mostly up to 28.7 µM
CP286 = tested on: CP286
Method in brief: (§1)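 Infected RBCs, 0.3% parasitemia/2.5% Hct final; cpd 72 h, 37 C, 5% CO2; lysis buffer with saponin/triton/SYBR Green I, o/n RT dark; FI 485/535; norm. to artemisinin (0.29 uM) and DMSO.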

CP291 = tested on: CP291
Method in brief: as §1

CP297 = tested on: CP297
Method in brief: as §1

CP305 = tested on: CP305
Method in brief: as §1

CP315 = tested on: CP315
Method in brief: as §1

CP325 = tested on: CP325
Method in brief: as §1

CP329 = tested on: CP329
Method in brief: as §1

CP335 = tested on: CP335
Method in brief: as §1

DFO2036 = tested on: DFO2036
Method in brief: as §1

DIV14 = tested on: DIV14
Method in brief: as §1

DIV17 = tested on: DIV17
Method in brief: as §1

DIV30 = tested on: DIV30
Method in brief: as §1

Dd2 = tested on: Dd2
Method in brief: as §1

ECU = tested on: ECU
Method in brief: as §1

FAB9 = tested on: FAB9
Method in brief: as §1

GB4 = tested on: GB4
Method in brief: as §1

HB3 = tested on: HB3
Method in brief: as §1

ICS = tested on: ICS
Method in brief: as §1

JCK = tested on: JCK
Method in brief: as §1

N140 = tested on: N140
Method in brief: as §1
Potency means the concentration at half of the fitted maximal effect.

| SMILES | Potency (CP286) | Potency (CP291) | Potency (CP297) | Potency (CP305) | Potency (CP315) | Potency (CP325) | Potency (CP329) | Potency (CP335) | Potency (DFO2036) | Potency (DIV14) | Potency (DIV17) | Potency (DIV30) | Potency (Dd2) | Potency (ECU) | Potency (FAB9) | Potency (GB4) | Potency (HB3) | Potency (ICS) | Potency (JCK) | Potency (N140) |
| --- | --- | --- | --- | --- | --- | --- | --- | --- | --- | --- | --- | --- | --- | --- | --- | --- | --- | --- | --- | --- |
| CC(C)C(=O)Nc1ccc([N+](=O)[O-])c(C(F)(F)F)c1 | inactive | inactive | inactive | inactive | inactive | inactive | inactive | inactive | inactive | inactive | inactive | inactive | inactive | inactive | inactive | inactive | inactive | inactive | inactive | inactive |
| C[C@](N)(Cc1ccc(O)c(O)c1)C(=O)O | inactive | inactive | inactive | inactive | inactive | inactive | inactive | inactive | inactive | inactive | inactive | inactive | inactive | inactive | inactive | inactive | inactive | inactive | inactive | inactive |
| COc1cc2c(c(OC)c1OC)-c1ccc(OC)c(=O)cc1[C@@H](NC(C)=O)CC2 | inactive | inactive | inactive | inactive | inactive | inactive | inactive |  | inactive | inactive | inactive | inactive | inactive | inactive | inactive | inactive | inactive | inactive | inactive | inactive |
| NCCc1cnc[nH]1 | inactive | inactive | inactive | inactive | inactive | inactive | inactive | inactive | inactive | inactive | inactive | inactive | inactive | inactive | inactive | inactive | inactive | inactive | inactive | inactive |
| CC(C)(Oc1ccc(C2CC2(Cl)Cl)cc1)C(=O)O (stereo not given) | inactive | inactive | inactive | inactive | inactive | inactive | inactive | inactive | inactive | inactive | inactive | inactive | inactive | inactive | inactive | inactive | inactive | inactive | inactive | inactive |
| Cc1cc(C(C)(C)C)cc(C)c1CC1=NCCN1 | inactive | inactive | inactive | inactive | inactive | inactive | inactive | inactive | inactive |  |  | inactive | inactive | inactive | inactive |  | inactive | inactive | inactive | inactive |
| CCCNCC(O)COc1ccccc1C(=O)CCc1ccccc1 (stereo not given) | 1.58 µM (active) | 4.26 µM (active) | 3.79 µM (active) | 4.26 µM (active) | 4.78 µM (active) | 4.26 µM (active) | 6.75 µM (active) | 3.01 µM (active) | 1 µM (active) |  | 0.536 µM (active) | 1.69 µM (active) | 1 µM (active) | 0.708 µM (active) | 1.78 µM (active) | 0.675 µM (active) | 2 µM (active) | 0.251 µM (active) | 3.55 µM (active) | 0.355 µM (active) |
| Cc1cn([C@H]2C=C[C@@H](CO)O2)c(=O)[nH]c1=O | inactive | inactive | inactive | inactive | inactive | inactive | inactive | inactive | inactive | inactive | inactive | inactive | inactive | inactive | inactive | inactive | inactive | inactive | inactive | inactive |
| O=c1c(-c2ccc(O)cc2)coc2cc(O)cc(O)c12 | inactive | inactive | inactive | inactive | inactive | inactive | inactive | inactive | inactive | inactive | inactive | inactive | inactive | inactive | inactive | inactive | inactive | inactive | inactive | inactive |
| CN1CCN2c3ccccc3Cc3ccccc3C2C1 (stereo not given) | inactive | inactive | inactive | inactive | inactive | inactive | inactive | inactive | inactive | inactive | inactive | inactive | inactive | inactive | inactive | inactive | inactive | inactive | inactive | inactive |
| CC(C)(C)C(=O)Oc1ccc(S(=O)(=O)Nc2ccccc2C(=O)NCC(=O)O)cc1 | inactive | inactive | inactive | inactive | inactive | inactive | inactive | inactive | inactive | inactive | inactive | inactive | inactive |  | inactive | inactive | inactive | inactive | inactive | inactive |
| CN(C)c1nc(N(C)C)nc(N(C)C)n1 | inactive | inactive | inactive | inactive | inactive | inactive | inactive | inactive | inactive | inactive | inactive | inactive | inactive | inactive | inactive | inactive | inactive | inactive | inactive | inactive |
| Cn1c(=O)c2c(ncn2C)n(C)c1=O | inactive | inactive | inactive | inactive | inactive | inactive | inactive | inactive | inactive | inactive | inactive | inactive | inactive | inactive | inactive | inactive | inactive | inactive | inactive | inactive |
| CN1CCC(=C2c3ccccc3CC(=O)c3sccc32)CC1 | inactive |  |  |  | inactive |  |  |  | inactive | 5.36 µM (active) | 6.01 µM (active) |  | 4.47 µM (active) | 7.08 µM (active) | 6.31 µM (active) | 1.51 µM (active) | inactive |  |  |  |
| CCC1(c2ccccc2)C(=O)NCNC1=O | inactive | inactive | inactive | inactive | inactive | inactive | inactive |  | inactive | inactive | inactive | inactive | inactive | inactive | inactive | inactive | inactive |  | inactive | inactive |
| CCCCc1oc2ccccc2c1C(=O)c1cc(I)c(OCCN(CC)CC)c(I)c1 | 11.2 µM (active) |  |  |  | inactive |  |  | 9.53 µM (active) |  | 7.57 µM (active) | 13.5 µM (active) | 8.49 µM (active) | 11.2 µM (active) | 8.91 µM (active) |  | 9.53 µM (active) | 11.2 µM (active) | 3.55 µM (active) |  | 5.01 µM (active) |

| SMILES | Potency (CP286) | Potency (CP291) | Potency (CP297) | Potency (CP305) | Potency (CP315) | Potency (CP325) | Potency (CP329) | Potency (CP335) | Potency (DFO2036) | Potency (DIV14) | Potency (DIV17) | Potency (DIV30) | Potency (Dd2) | Potency (ECU) | Potency (FAB9) | Potency (GB4) | Potency (HB3) | Potency (ICS) | Potency (JCK) | Potency (N140) |
| --- | --- | --- | --- | --- | --- | --- | --- | --- | --- | --- | --- | --- | --- | --- | --- | --- | --- | --- | --- | --- |
| O=C1c2c(O)ccc(O)c2C(=O)c2c(NCCNCCO)ccc(NCCNCCO)c21 | 1.12 µM (active) | 6.42 µM (active) | 6.42 µM (active) | 5.1 µM (active) | 6.42 µM (active) |  |  | 2.87 µM (active) | 2.51 µM (active) | 4.55 µM (active) | 2.56 µM (active) | 5.1 µM (active) | 1.58 µM (active) |  |  | 2.87 µM (active) | 3.16 µM (active) | 1.58 µM (active) |  | 2.24 µM (active) |
| CC(C)NCC(O)COc1ccc(CCOCC2CC2)cc1 (stereo not given) | inactive | inactive | inactive | inactive | inactive | inactive | inactive |  |  |  |  |  |  |  | inactive |  |  | 5.01 µM (active) | inactive |  |
| COc1ccc2[nH]cc(CCNC(C)=O)c2c1 | inactive | inactive | inactive | inactive |  | inactive | inactive | inactive | inactive | inactive | inactive | inactive | inactive | inactive | inactive | inactive | inactive | inactive | inactive | inactive |
| O=c1c(O)c(-c2ccc(O)c(O)c2)oc2cc(O)cc(O)c12 | 11.2 µM (active) |  |  |  |  |  |  |  |  | 15.1 µM (active) |  |  |  | inactive |  | 12 µM (active) |  | 7.94 µM (active) | inactive | inactive |
| NC12CC3CC(CC(C3)C1)C2 | inactive | inactive |  | inactive | inactive | inactive | inactive |  | inactive | inactive | inactive | inactive | inactive | inactive | inactive |  | inactive | inactive |  | inactive |
| CC1(CN2CCC(n3c(=O)[nH]c4ccccc43)CC2)OCc2ccccc2-n2cccc21 (stereo not given) |  |  |  |  | inactive | inactive | inactive |  |  | 9.53 µM (active) | 13.5 µM (active) | 13.5 µM (active) | 11.2 µM (active) | 10 µM (active) | inactive |  |  | 3.98 µM (active) | inactive | 12.6 µM (active) |
| CN(C)CCCN1c2ccccc2CCc2ccc(Cl)cc21 |  |  |  | inactive | inactive | inactive | inactive |  | inactive | 1.51 µM (active) | 3.38 µM (active) |  |  |  | inactive | 8.49 µM (active) | inactive | 10 µM (active) | inactive |  |
| Cc1ccc(-c2cc(C(F)(F)F)nn2-c2ccc(S(N)(=O)=O)cc2)cc1 | 8.91 µM (active) |  |  |  |  |  |  |  |  |  |  |  | inactive | 10 µM (active) | inactive | 13.5 µM (active) | inactive |  | inactive |  |
| CN(C)C(=N)N=C(N)N | inactive |  |  | inactive |  | inactive | inactive | inactive | inactive |  |  |  | inactive | inactive | inactive |  | inactive | inactive | inactive | inactive |
| COc1ccc(CCN(C)CCCC(C#N)(c2ccc(OC)c(OC)c2)C(C)C)cc1OC (stereo not given) | inactive |  | inactive |  |  | inactive |  |  | inactive | inactive |  |  |  | inactive | inactive | inactive | inactive |  | inactive | inactive |
| CN1CCC(=C2c3ccccc3C=Cc3ccccc32)CC1 | inactive | inactive | inactive | inactive | inactive | inactive | inactive |  | inactive |  |  | inactive |  | inactive | inactive |  | inactive |  | inactive | inactive |
| CC[C@@]1(O)C(=O)OCc2c1cc1n(c2=O)Cc2cc3c(CN(C)C)c(O)ccc3nc2-1 | 5.62 µM (active) | 4.78 µM (active) | 7.57 µM (active) |  |  |  | 6.75 µM (active) | 4.78 µM (active) | 5.62 µM (active) |  |  |  | 10 µM (active) | 3.98 µM (active) | inactive | 5.36 µM (active) |  | 7.94 µM (active) |  |  |
| CN(C)CCC=C1c2ccccc2C=Cc2ccccc21 |  |  |  |  | inactive | inactive | inactive |  | inactive | 2.39 µM (active) | 3.79 µM (active) |  |  | inactive | inactive |  | inactive | 8.91 µM (active) |  | inactive |
| CC12CC3CC(C)(C1)CC(N)(C3)C2 | inactive | inactive |  | inactive | inactive | inactive | inactive | inactive | inactive |  |  | inactive | 5.01 µM (active) | inactive | inactive |  | inactive | inactive | inactive | inactive |
| Clc1ccc2c(c1)C(N1CCNCC1)=Nc1ccccc1O2 |  | inactive |  | inactive | inactive | inactive | inactive |  |  |  |  | inactive |  |  | inactive |  |  |  | inactive |  |
| CS(=O)(=O)CCNCc1ccc(-c2ccc3ncnc(Nc4ccc(OCc5cccc(F)c5)c(Cl)c4)c3c2)o1 | inactive | inactive |  | inactive | inactive | inactive | inactive | inactive | inactive | inactive | inactive | inactive | inactive | inactive | inactive | inactive | inactive | inactive | inactive | inactive |
